PMC4336329 (PLoS ONE, 2015)
In all, about 310,000 compounds went through this assay and about 14,000 (4.5%) showed an effect of 50% or more. The effect is printed as a negative number. Shown is part of a subset that was picked to be rich in strong results.

Molecular target: human ether-à-go-go-related gene (hERG) potassium channel (human, UniProt Q12809)
Test: primary screen, population patch clamp on CHO cells stably expressing hERG; higher = less effect of the substance
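Note: peak tail current of the secondary pulse compared with the same well before compound.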

Sequence of human ether-à-go-go-related gene (hERG) potassium channel (Q12809 whole entry, looked up): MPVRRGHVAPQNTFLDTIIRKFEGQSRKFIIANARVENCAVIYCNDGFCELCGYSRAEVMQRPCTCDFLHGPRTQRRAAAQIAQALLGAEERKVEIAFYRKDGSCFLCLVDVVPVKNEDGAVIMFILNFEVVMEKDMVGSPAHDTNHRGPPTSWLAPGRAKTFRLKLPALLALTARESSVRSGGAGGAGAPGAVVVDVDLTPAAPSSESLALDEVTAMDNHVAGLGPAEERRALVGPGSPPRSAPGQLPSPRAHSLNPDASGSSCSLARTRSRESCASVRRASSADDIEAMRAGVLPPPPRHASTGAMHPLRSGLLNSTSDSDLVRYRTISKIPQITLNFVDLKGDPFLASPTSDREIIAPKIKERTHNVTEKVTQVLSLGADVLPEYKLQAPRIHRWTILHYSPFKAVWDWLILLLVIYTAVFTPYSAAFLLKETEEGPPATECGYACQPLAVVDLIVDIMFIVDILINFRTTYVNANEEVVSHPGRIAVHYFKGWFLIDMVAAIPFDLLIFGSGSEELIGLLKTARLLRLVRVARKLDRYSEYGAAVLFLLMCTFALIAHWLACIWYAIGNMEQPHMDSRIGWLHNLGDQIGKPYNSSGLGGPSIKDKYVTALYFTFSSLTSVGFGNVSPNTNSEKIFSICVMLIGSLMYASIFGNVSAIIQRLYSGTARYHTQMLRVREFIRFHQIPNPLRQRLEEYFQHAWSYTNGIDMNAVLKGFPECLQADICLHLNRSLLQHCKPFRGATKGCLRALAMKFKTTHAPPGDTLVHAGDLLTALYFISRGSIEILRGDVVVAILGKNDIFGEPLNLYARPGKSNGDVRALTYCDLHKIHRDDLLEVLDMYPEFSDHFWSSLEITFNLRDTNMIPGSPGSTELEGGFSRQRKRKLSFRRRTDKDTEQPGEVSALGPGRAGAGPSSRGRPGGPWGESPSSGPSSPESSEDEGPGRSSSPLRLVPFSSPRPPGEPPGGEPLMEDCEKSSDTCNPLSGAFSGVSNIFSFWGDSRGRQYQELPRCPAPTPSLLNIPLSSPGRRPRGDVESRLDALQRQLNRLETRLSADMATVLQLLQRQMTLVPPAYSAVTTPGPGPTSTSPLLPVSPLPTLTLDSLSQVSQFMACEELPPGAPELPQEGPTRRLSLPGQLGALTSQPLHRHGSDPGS

In order of rising “hERG current change (%, negative = inhibition) at 10uM” value:
1. O=C(c1ccc(F)cc1)C1CCN(Cc2cn[nH]c2-c2ccccc2)CC1  -78.8%
2. COc1ccc(-c2[nH]ncc2CN2CCC(C(=O)c3ccc(F)cc3)CC2)cc1  -76.2%
3. O=C(c1ccc(F)cc1)C1CCN(Cc2cn[nH]c2-c2ccc(F)cc2)CC1  -75.2%
4. COc1ccc(SC[C@H](Cc2ccccc2)N2CCN(CCc3ccccc3)CCC2=O)cc1  -74.6%
5. COc1ccc(SC[C@H](CC(C)C)N2CCN(CCc3ccccc3)CCC2=O)cc1  -71.3%
6. CCCN1CCC(=O)N([C@H](CSc2ccc(OC)cc2)CC(C)C)CC1  -70.8%
7. CCCN1CCC(=O)N([C@H](CSc2ccc(OC)cc2)Cc2ccccc2)CC1  -70.5%
8. COc1ccc(C2C3=C(CC(C)(C)CC3=O)Oc3ncn(CC(C)C)c(=N)c32)cc1 (stereo not shown)  -69.1%
9. CCOC(=O)c1c(NC(=O)COC(=O)Cc2ccccc2[N+](=O)[O-])sc(C(=O)N(C)C)c1C  -68.9%
10. COc1ccc(C2C3=C(CC(C)(C)CC3=O)Oc3ncn(Cc4ccco4)c(=N)c32)cc1 (stereo not shown)  -68.3%
11. CCOC(=O)c1c(NC(=O)COC(=O)Cc2c[nH]c3ccccc23)sc(C(=O)N(C)C)c1C  -62.5%
12. CC1(C)CC(=O)C2=C(C1)Oc1ncn(Cc3ccco3)c(=N)c1C2c1ccccc1 (stereo not shown)  -60.8%
13. COc1ccc(C2C3=C(CC(C)(C)CC3=O)Oc3ncn(Cc4ccccc4)c(=N)c32)cc1 (stereo not shown)  -55.5%
14. CC1(C)CC(=O)C2=C(C1)Oc1ncn(CCCn3ccnc3)c(=N)c1C2c1ccccc1 (stereo not shown)  -53.3%
15. CCCN1CCC(=O)N(CCSc2ccc(OC)cc2)CC1  -45.4%
16. O=C(c1ccc(F)cc1)C1CCN(S(=O)(=O)c2ccccc2)CC1  -43.1%
17. CC(C)Cn1cnc2c(c1=N)C(c1ccccc1)C1=C(CC(C)(C)CC1=O)O2 (stereo not shown)  -38.8%
18. COc1ccc(C(=O)N2CCN(Cc3cn[nH]c3-c3ccc(OC)cc3F)CC2)cc1  -38.3%
19. O=C(NCC(c1ccco1)N1CCc2ccccc2C1)c1ccccc1Br (stereo not shown)  -37.5%
20. COc1ccc(SC[C@H](CC(C)C)N2CCN(C)CCC2=O)cc1  -36.3%
21. CC1(C)CC(=O)C2=C(C1)Oc1ncn(CCO)c(=N)c1C2c1ccccc1 (stereo not shown)  -35.3%
22. O=C(/C=C/c1ccco1)Nc1ccc(CN2CCOCC2)cc1  -31.3%
23. CC1(C)CC(=O)C2=C(C1)Oc1ncn(CCCO)c(=N)c1C2c1ccccc1 (stereo not shown)  -29%
24. O=C(c1cccs1)[C@@H]1[C@@H]2C(=O)N(Cc3ccc4c(c3)OCO4)C(=O)[C@@H]2C2c3ccccc3C=CN21 (stereo partly shown)  -26.7%
25. O=c1c2cc(N3CCOCC3)ccc2[nH]c(=S)n1Cc1ccco1  -25.1%
26. COc1ccc(C2C3=C(CC(C)(C)CC3=O)Oc3ncn(CCO)c(=N)c32)cc1OC (stereo not shown)  -24.5%
27. COc1ccc(SC[C@H](Cc2ccccc2)N2CC[C@@H](C)CCC2=O)cc1  -20.1%
28. Cc1ccccc1OC(C)C(=O)N1CCC(Cc2ccccc2)CC1 (stereo not shown)  -17.5%
29. COc1ccc(C2C3=C(CC(C)(C)CC3=O)Oc3ncn(CCCn4ccnc4)c(=N)c32)cc1 (stereo not shown)  -16.6%
30. CN(Cc1nc2ccccc2[nH]1)Cc1nc(CC2CC2)no1  -14.5%
31. CCOC(=O)c1c(NC(=O)COC(=O)CCOc2ccc(OCC)cc2)sc(C(=O)N(C)C)c1C  -8.87%
32. CCOC(=O)c1c(NC(=O)COC(=O)c2ccc([N+](=O)[O-])cc2)sc(C(=O)N(C)C)c1C  -8.65%
33. COc1ccc(SC[C@H](Cc2ccccc2)N2CC[C@@H](O)CCC2=O)cc1  -8.62%
34. N=c1c2c(ncn1Cc1ccco1)Oc1ccc3ccccc3c1C2c1ccccc1 (stereo not shown)  -6.08%
35. CCOc1cc(Br)ccc1S(=O)(=O)N1CCC(C(N)=O)CC1  -5.26%
36. COC(=O)COc1ccc2occ(C(C)=O)c2c1  -3.74%
37. CC(C)Oc1ccc(C(CC(=O)O)NC(=O)c2cccs2)cc1 (stereo not shown)  -2.74%
38. COc1ccc(CN2CCC(=O)N([C@H](CO)CC(C)C)CC2)cc1  -2.62%
39. COc1ccc(C2C3=C(CC(C)(C)CC3=O)Oc3ncn4nc(-c5cccnc5)nc4c32)cc1 (stereo not shown)  -2.59%
40. CCOC(=O)c1c(NC(=O)COC(=O)Cc2n[nH]c(=O)c3ccccc23)sc(C(=O)N(C)C)c1C  -2.24%
41. O=S(=O)(c1ccc2c(c1)CCN2)N1CCOCC1  -2.2%
42. COc1ccc(CN2CCC(=O)N([C@H](CO)Cc3ccccc3)CC2)cc1  -2.16%
43. O=C(CCCCCN1C(=O)c2cccc3cccc(c23)C1=O)NCCCO  -1.71%
44. CCCCCCC1C(C#N)=C(N)OC2=C1C(=O)CC(C)(C)C2 (stereo not shown)  -0.43%
45. Cc1cc(N2CC34C=CC(O3)C(C(=O)O)C4C2=O)no1 (stereo not shown)  2.22%
46. COCCNC(=O)Cc1cn(C)c2ccccc12  4.15%
47. CCOC(=O)N1CCC(=NNC(=O)c2ccc(O)cc2)CC1  4.27%
48. CCOC(=O)c1c(NC(=O)COC(=O)c2ccccn2)sc(C(=O)N(C)C)c1C  4.44%
49. COc1ccc(-c2[nH]ncc2CN2CCC(C(=O)N3CCOCC3)CC2)c(F)c1  5.23%
50. O=C1COc2ccc(C(=O)COc3ccc([N+](=O)[O-])cc3)cc2N1  8.2%
51. COc1ccc(C2C3=C(CC(C)(C)CC3=O)Nc3c2c(=O)[nH]c(=O)n3Cc2ccccc2)cc1 (stereo not shown)  8.57%
52. O=C(C1CCN(Cc2cn[nH]c2-c2ccc(F)cc2F)CC1)N1CCOCC1  8.72%
53. COc1ccc(C2C3=C(CC(C)(C)CC3=O)OC(N)=C2[N+](=O)[O-])cc1 (stereo not shown)  8.74%
54. Cc1ccc(OCCNC(=O)CNC(=O)c2ccc(C)cc2)cc1  9.37%
55. Cc1onc(-c2c(Cl)cccc2Cl)c1C(=O)O/N=C(\C#N)c1c(Cl)cccc1Cl  9.4%
56. COc1ccc(SC[C@H](Cc2ccccc2)N2CC[C@@H](C(C)(C)C)CCC2=O)cc1  9.92%
57. Cc1ccc(C)c(OCCC(=O)NCCc2ccc(S(N)(=O)=O)cc2)c1  10.7%
58. COc1cccc(CNC(=O)CCNC(=O)c2ccc(Br)o2)c1  11.2%
59. COc1ccc(C2C(C#N)=C(N)OC3=C2C(=O)CC(C)(C)C3)cc1 (stereo not shown)  12.8%
60. Nc1cc(=O)[nH]c(SCC(=O)Nc2ccccc2Sc2ccc(Cl)cc2)n1  14.5%
61. O=c1[nH]c(C2CC2)nc2sc3c(c12)CCCC3  15.8%
